ATXN2 expr inh – reduces ATXN2 reporter expression in HEK-293 cells; HEK-293 ATXN2-luciferase reporter, luminescence, 24 h; Potency, µM (top dose mostly 57 µM), hits mostly inhibitors; 0.72% of 360,000 active; note: nearly all actives have a fitted effect of over 55% in size
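ATXN2-luciferase reporter cells (luciferase flanked by upstream and downstream ATXN2 gene portions) were treated 24 h at 37 °C with compounds at up to 57 uM. SteadyGlo luminescence gave expression; GF-AFC fluorescence gave viability.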
KB-3-1 tox – KB-3-1 parental cell cytotoxicity | 1.4% of 400,000 active | KB-3-1 viability, CellTiter-Glo ATP luminescence, 72 h | Potency, µM (top dose mostly 46.1 µM), actives largely listed as cytotoxic; note: nearly all actives have a fitted effect of over 60% in size
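Multi-concentration cytotoxicity screen in KB-3-1 cells grown in DMEM lacking phenol red with 10% FBS. After 72 h at 37 °C with compound, ATP-dependent luminescence was recorded.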
HT1080 IDH1KD tx – HT-1080 IDH1 knockdown cell toxicity (counter line); HT-1080 IDH1 knockdown viability, ATP luminescence, 48 h; Potency, µM (top dose mostly 46.1 µM), hits mostly cytotoxic; 2% of 360,000 active
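Using the IDH1-knockdown HT-1080 line run in the same batch and compound series as the NT line, viability after 48 h at 37 °C was determined by CellTiter-Glo luminescence and expressed as % activity.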
S2 tox – cell viability loss in ATXN counter-screen; S2 cells (HEK-293 line with an ATXN2-luciferase reporter) viability, CellTiter-Fluor protease fluorescence, 24 h; 0.49% of 400,000 active; Potency, µM (titrated, usually from 56.7 µM), hits mostly cytotoxic; note: nearly all actives have a fitted effect of over 40% in size
HT1080-NT tox – kills 2HG-producing HT-1080-NT fibrosarcoma cells; HT-1080-NT fibrosarcoma viability, CellTiter-Glo ATP luminescence, 48 h; Potency, µM (titrated, usually from 46.1 µM), hits mostly cytotoxic; 1.6% of 360,000 active;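 note: NT is the 2HG producing partner of a matched IDH1 knockdown line; nearly all actives have a fitted effect of over 55% in size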
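HT-1080-NT fibrosarcoma cells (2HG-overproducing), 750 cells/well in RPMI with 5% FBS, dosed after 2 h and incubated 48 h at 37C. CellTiter-Glo luminescence normalized to DMSO and no-cell wells; concentration-response curves fitted and classed.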
KB-V1 MDR tox – kills drug-selected multidrug resistant KB-V1 cells; Potency, µM (highest dose often 46.1 µM), usual class: cytotoxic; 3.4% of 400,000 active; KB-V1 MDR cells viability, CellTiter-Glo, 72 h; note: nearly all actives have a fitted effect of over 60% in size
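KB-V1 cells (P-gp-expressing MDR subline of KB-3-1) in phenol-red-free DMEM with 10% FBS were exposed to library compounds over a concentration series for 72 h at 37 degrees C. Viability read by CellTiter-Glo luminescence; concentration-effect curves fitted after normalization.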
Hits are given with their value; . = inactive; ? = inconclusive; / = no result shown. An excerpt weighted towards active compounds, which were near 6.2% of everything screened. Calls come from the whole dose curve; as a rule, active = well fitted curve in the direction sought with a large enough effect; inconclusive = small, poorly fitted or top-dose-only effect, or another doubt; inactive = no such curve, though single readings can be large; an effect the other way counts as inactive or inconclusive.

SMILES	ATXN2 expr inh	KB-3-1 tox	HT1080 IDH1KD tx	S2 tox	HT1080-NT tox	KB-V1 MDR tox
CCCNC(=O)C1(C)CCCN(Cc2ccc(-c3ccccn3)cc2)C1 (centres undefined)	.	.	.	.	.	.
CCOc1cc(N2CCOCC2)c(OCC)cc1NC(=O)Cc1ccc(OC)c(OC)c1	.	?	.	.	.	5.8µM
COc1cccc(-c2nc(-c3ccccn3)no2)c1	?	?	?	.	?	?
Cc1ccc(C(=O)Nc2ccc3c(c2)OCCO3)cc1	13µM	.	.	.	.	?
Cc1ccccc1-c1nnc(C2CCN(S(=O)(=O)c3ccc(Cl)cc3)CC2)o1	?	.	/	3.55µM	/	.
C(=C\c1ccnc2ccccc12)/c1ccccc1	/	.	/	/	/	?
CC(C)c1c(C(=O)NCc2cccnc2)cnn1-c1nccc(-c2cccs2)n1	/	/	/	.	/	/
C/C(=N/NC(=O)c1ccccn1)c1ccco1	?	?	?	.	?	20.6µM
CCOc1cc(C)c(C(C)C)cc1S(=O)(=O)N1CC(C)OC(C)C1 (centres undefined)	.	.	.	.	.	?
COc1ccc(CNCC(O)(c2ccc(F)cc2)c2ccc(F)cc2)cc1OC	.	?	?	.	?	.
Cc1ccc(/C=N/NC(=O)c2nnn(-c3nonc3N)c2CNc2ccccc2)cc1	.	.	.	.	.	.
Cc1ccc(S(=O)(=O)CCC(=O)N2CCc3ccccc32)cc1	.	.	.	.	.	21µM
COc1ccccc1C(=O)N1CCCC(c2nc(SCCN3CCOCC3)ncc2C)C1 (centres undefined)	/	/	/	.	/	/
O=C(C1CCCN(c2ncnc3c2nc2n3CCCCC2)C1)N1CCN(c2ccc(Cl)cc2)CC1 (centres undefined)	?	16µM	?	?	?	.
O=C(Nc1cccc(C(F)(F)F)c1)c1cc2c(=O)c3ccccc3oc2nc1C(F)(F)F	.	.	.	.	.	20.6µM
Cc1cc(C)nc(N2CCCC(C(=O)Nc3ccc4nc(C)c(C)nc4c3)C2)n1 (centres undefined)	.	.	.	.	.	?
CCOC(=O)c1c(NC(=O)CSc2nnc(CNC(=O)c3ccco3)n2C)sc2c1CCC2	.	.	.	.	.	20.6µM
O=C(NCc1cccnc1)/C(=C/c1ccc(-c2cccc(Cl)c2)o1)S(=O)(=O)c1ccccc1	?	.	.	.	.	?
COC(=O)[C@]12CCCCC=C1N(CCC1=CCCCC1)C(=O)[C@H](CC(=O)N1CCCC1)C2	.	.	.	?	.	.
Cc1noc2ncnc(N3CCN(c4cccc(Cl)c4)CC3)c12	?	?	.	.	.	.
CC#Cc1cc2c(cc1O)CCC1C2CCC2(C)C(O)CCC12 (centres undefined)	.	2.59µM	?	?	8.2µM	?
COc1cccc(Nc2nc(C(N)C(C)C)cs2)n1 (centres undefined)	.	?	.	.	?	.
Cc1ccc(S(=O)(=O)N(C)CCCC(=O)Nc2ccc(C)cc2C)cc1	.	.	.	.	.	20.6µM
COc1cc(NC(=O)c2cccnc2Sc2ccc(Cl)cc2)cc(OC)c1OC	.	.	.	.	.	5.17µM
CCCOC(=O)c1ccc(-n2nnnc2SCC(=O)N2CCCCC2)cc1	.	.	.	.	.	.
NC1(Cc2ccc(Cl)cc2)CCN(c2ncnc3[nH]ccc23)CC1	27µM	/	/	/	/	/
CCN(CC)CCN(C(=O)/C=C/c1cccs1)c1nc2ccc(F)cc2s1	/	.	.	.	.	.

High-throughput results as filed in PubChem BioAssay.
